# Results filed as inconclusive are left out. A number with no mark means an inactive call. Calls follow the shape of the dose curve; as a rule, active = well fitted curve in the direction sought with a large enough effect; inconclusive = small, poorly fitted or top-dose-only effect, or another doubt; inactive = no such curve, though single readings can be large or run the other way.
# Biological target: Vasopressin V1b receptor (Homo sapiens) (UniProt P47901)
# Experiment: Counterscreen Concentration-Response Assay for Antagonists of the Neuropeptide S Receptor: Vasopressin Receptor Calcium Signal Transduction
# Conditions: CHO-AVPR1B, vasopressin-stimulated calcium fluorescence, FDSS
# Description: NIH Chemical Genomics Center [NCGC] NIH Molecular Libraries Probe Production centers Network [MLPCN] MLPCN Grant: X01-DA026210-01 Assay Submitter (PI): Heilig, Markus Alexander NCGC Assay Overview: Neuropeptide S receptor (NPSR), previously known as GPR154, is a recently de-orphanized G protein coupled receptor. Its endogenous ligand is the 20 amino acids peptide Neuropeptide S (NPS). […] NPS and its receptor are found in various tissues. Specifically they are highly expressed in brain areas that have been implicated in modulation of arousal, stress and anxiety. […] This change in intracellular calcium can be detected using a calcium indicator dye on a calcium imaging plate reader system (FDSS). […]
# NCGC Assay Protocol Summary: A Chinese hamster ovary (CHO) cell line stably expressing human vasopressin receptor (AVPR1B) was maintained in F-12 Kaighn's media (Invitrogen, Carlsbad, CA, 21127) supplemented with 10 % FBS, 100 units/ml penicillin, 100 ug/ml streptomycin and 250 ug/ml geneticin at 37C, 5% CO2 in a humidified atmosphere. […] The assay was performed on a FDSS-7000 kinetic plate reader in 1536-well format. The maximums of kinetic fluorescence responses were converted into text files using the instrument's software data export utility. […] AC50 values were determined from concentration-response data modeled with the standard Hill equation. […]
# Vasopressin V1b receptor (Homo sapiens), sequence (P47901 whole entry, looked up): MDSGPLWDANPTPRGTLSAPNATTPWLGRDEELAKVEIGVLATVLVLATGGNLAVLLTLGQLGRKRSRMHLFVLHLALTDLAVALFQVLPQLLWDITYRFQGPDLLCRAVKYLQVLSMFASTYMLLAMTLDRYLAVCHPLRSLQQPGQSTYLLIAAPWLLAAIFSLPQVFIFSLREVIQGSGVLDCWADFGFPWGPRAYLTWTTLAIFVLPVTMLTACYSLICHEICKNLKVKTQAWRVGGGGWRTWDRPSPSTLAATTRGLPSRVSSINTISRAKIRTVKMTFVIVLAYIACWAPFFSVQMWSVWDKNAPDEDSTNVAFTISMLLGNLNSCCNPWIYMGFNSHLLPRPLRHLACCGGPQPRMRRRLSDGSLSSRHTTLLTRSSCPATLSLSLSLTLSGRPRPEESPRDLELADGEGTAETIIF
structure (smiles),measurement,value
Cc1c(P(=S)(c2ccccc2)c2ccccc2)[n+]2ccccc2n1C,max response,7.72%
